Test results reported in the supplement of paper PMC12669032.
A number with no mark means an inactive call.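 The calls were made as follows: active = AUC reduced over 20% with Padj below 0.05 in at least 2 of 3 replicates; inactive = otherwise.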

Key:
Assay in all cases: growth AUC relative to DMSO control (median of replicates) (fraction); higher = more growth (less inhibition), active = hit call of the paper
Conditions in all cases: 20 µM; 24 h
[1] = tested on: Akkermansia muciniphila
Outline: (§1)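 Area under the growth curve was normalised to the plate median of solvent-only wells, except on the industrial chemical plate, where row and column medians were used. Curves came from gut bacterial monocultures grown anaerobically at 37 °C in mGAM with 20 µM compound (1% DMSO), starting at OD600 0.05 and read at OD600 every hour for 24 h. The minimum OD of each curve was set to 0, and values are medians of three biological replicates grown on separate days.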

[2] = tested on: Bacteroides caccae
Outline: as §1

[3] = tested on: Bacteroides clarus
Outline: as §1

[4] = tested on: Bacteroides dorei
Outline: as §1

[5] = tested on: Bacteroides stercoris
Outline: as §1

[6] = tested on: Bacteroides thetaiotaomicron
Outline: as §1

[7] = tested on: Bacteroides uniformis
Outline: as §1

[8] = tested on: Bifidobacterium longum subsp. longum
Outline: as §1

[9] = tested on: Clostridium difficile
Outline: as §1

[10] = tested on: Collinsella aerofaciens
Outline: as §1

[11] = tested on: Coprococcus comes
Outline: as §1

[12] = tested on: Escherichia coli ED1a
Outline: as §1

[13] = tested on: Escherichia coli IAI1
Outline: as §1

[14] = tested on: Eubacterium rectale
Outline: as §1

[15] = tested on: Fusobacterium nucleatum subsp. animalis
Outline: as §1

[16] = tested on: Lactobacillus gasseri
Outline: as §1

[17] = tested on: Lactobacillus paracasei
Outline: as §1

[18] = tested on: Odoribacter splanchnicus
Outline: as §1

[19] = tested on: Parabacteroides distasonis
Outline: as §1

[20] = tested on: Parabacteroides merdae
Outline: as §1

| SMILES | growth AUC [1] | growth AUC [2] | growth AUC [3] | growth AUC [4] | growth AUC [5] | growth AUC [6] | growth AUC [7] | growth AUC [8] | growth AUC [9] | growth AUC [10] | growth AUC [11] | growth AUC [12] | growth AUC [13] | growth AUC [14] | growth AUC [15] | growth AUC [16] | growth AUC [17] | growth AUC [18] | growth AUC [19] | growth AUC [20] |
| --- | --- | --- | --- | --- | --- | --- | --- | --- | --- | --- | --- | --- | --- | --- | --- | --- | --- | --- | --- | --- |
| CCCCN(C)C(=O)Nc1ccc(Cl)c(Cl)c1 | 0.739 | 0.886 | 0.952 | 0.97 | 1.16 | 0.899 | 0.864 | 0.951 | 0.943 | 1 | 1.04 | 1.01 | 1 | 1.04 | 1.01 | 0.965 | 0.98 | 0.901 | 0.816 | 0.932 |
| COC(=O)c1ccc(C)cc1C1=NC(C)(C(C)C)C(=O)N1 (racemic) | 1.03 | 1.01 | 0.971 | 0.975 | 0.863 | 0.976 | 1 | 1 | 0.972 | 0.957 | 0.993 | 0.969 | 0.97 | 1.03 | 0.916 | 0.931 | 0.959 | 1.07 | 1.03 | 0.976 |
| CCCCCCCCSCCO | 1.06 | 0.954 | 0.967 | 1.02 | 0.918 | 0.975 | 1 | 1.04 | 0.983 | 0.949 | 0.974 | 0.955 | 0.936 | 1.04 | 0.902 | 0.94 | 0.93 | 1.03 | 0.915 | 0.966 |
| CCCCCCCC/C=C\CCCCCCCCCCCC(=O)O | 1.05 | 1.01 | 1.02 | 0.995 | 1.01 | 1.02 | 1.01 | 0.902 | 1 | 0.983 | 0.96 | 1.02 | 1.01 | 0.983 | 1.02 | 0.979 | 0.991 | 1 | 0.914 | 1.01 |
| COc1nc(OC)nc(C(=O)c2cccc(F)c2N(C)S(=O)(=O)C(F)F)n1 | 0.993 | 1 | 1 | 1 | 1.07 | 1.01 | 1.03 | 1.03 | 1.04 | 1.04 | 1.03 | 0.999 | 0.986 | 1.18 | 1.05 | 1.02 | 0.977 | 0.892 | 1.03 | 0.927 |
| CCc1cccc(C)c1NC(=O)C(=O)O | 0.965 | 1.01 | 0.999 | 1 | 0.999 | 0.942 | 1 | 1.02 | 0.972 | 0.983 | 0.985 | 1.02 | 1 | 0.989 | 0.981 | 0.916 | 0.969 | 0.998 | 0.982 | 1.03 |
| CC(C)(C)C(=O)C(Oc1ccc(Cl)cc1)n1ccnc1 (stereo not given) | 1.07 | 0.971 | 0.987 | 0.98 | 1.04 | 0.944 | 0.984 | 1.01 | 0.962 | 0.94 | 0.629 (active) | 1.03 | 0.994 | 0.414 (active) | 1.02 | 0.918 | 0.971 | 0.994 | 0.938 | 0.96 |
| O=C(Nc1ccc(O)cc1-c1ccc(Cl)cc1)c1cccnc1Cl | 0.889 | 1.02 | 0.976 | 1.03 | 0.964 | 1.01 | 1 | 1.01 | 1.03 | 1.02 | 0.924 | 0.986 | 0.976 | 0.962 | 0.916 | 1.02 | 1 | 0.872 | 1.01 | 0.994 |
| CS(=O)(=O)c1ccc(C(=O)O)c(N)c1 | 1.13 | 0.993 | 1.01 | 1.02 | 1.03 | 0.994 | 1.03 | 1 | 1.03 | 1.03 | 1.05 | 1.02 | 1.01 | 1.05 | 1.08 | 1.13 | 1 | 1.02 | 1.04 | 1.01 |
| CC(C)OC(=O)[C@@H](C)N(C(=O)c1ccccc1)c1ccc(F)c(Cl)c1 | 0.996 | 0.961 | 0.99 | 1.02 | 0.99 | 0.984 | 1.04 | 1.01 | 0.978 | 0.954 | 1.05 | 1.03 | 1 | 1.27 | 1.1 | 0.933 | 1.09 | 0.977 | 1 | 1.01 |
| Cc1nn(C)c(Oc2ccccc2)c1/C=N/OCc1ccc(C(=O)OC(C)(C)C)cc1 | 1.04 | 1.01 | 1.03 | 0.974 | 0.961 | 0.982 | 0.969 | 0.944 | 1.02 | 0.963 | 0.996 | 0.984 | 0.991 | 0.907 | 0.973 | 0.901 | 1.01 | 1.01 | 1.03 | 0.925 |
| CC(C)OC(=O)N[C@H](C(=O)N[C@H](C)c1nc2ccc(F)cc2s1)C(C)C | 1.17 | 0.963 | 0.997 | 0.934 | 0.982 | 1.01 | 0.93 | 1.06 | 0.942 | 0.964 | 1.06 | 0.989 | 1 | 1.13 | 1.16 | 0.859 | 1.03 | 1.02 | 0.847 | 1 |
| CC(C)c1nn(C(=O)NC(C)(C)C)c(=O)n1N | 0.95 | 1.04 | 0.976 | 1.02 | 1.08 | 0.976 | 1 | 0.999 | 1 | 1.05 | 1.02 | 1.02 | 1.02 | 0.971 | 0.994 | 1.07 | 1.02 | 1 | 1 | 1.02 |
| CCCCCCC(C)OC(=O)COc1nc(F)c(Cl)c(N)c1Cl (stereo not given) | 0.94 | 0.885 | 0.874 | 1 | 0.699 | 0.97 | 0.874 | 0.848 | 0.952 | 0.928 | 0.928 | 1 | 1.01 | 0.875 | 0.935 | 0.967 | 0.942 | 1.04 | 0.919 | 0.891 |
| C=CCO/N=C(\CCC)C1=C([O-])CC(C)(C)C(C(=O)OC)C1=O.[Na+] (stereo not given) | 1.2 | 1 | 1.03 | 0.933 | 1.07 | 1.02 | 1.01 | 1.05 | 1.05 | 1.03 | 1.03 | 1.02 | 1.02 | 1.12 | 1.12 | 0.892 | 1.04 | 1.05 | 1.01 | 1.06 |
| c1ccc2cc3c(ccc4ccccc43)cc2c1 | 1.01 | 0.994 | 1 | 0.993 | 0.994 | 1.01 | 1.01 | 0.962 | 0.992 | 1 | 1 | 0.999 | 0.994 | 1.08 | 1.01 | 0.969 | 1 | 0.992 | 0.961 | 0.995 |
